PubChem BioAssay (EPA / NIEHS)
The source made the active and inactive calls. How the source made its calls: active means hit-call score of the fitted dose curve at least 0.9, where 1 is the maximum; inactive means score below 0.9.

read-out: Bcl-2 (BAD) gene, BAD (gene 572); test: LTEA_HepaRG_BAD: Life Technologies and Expression Analysis (LTEA) Assay for Bcl-2 (BAD) gene using HepaRG (AID 2283469); conditions: mRNA level, 48 h; actives raise or lower the signal
Method: LTEA_HepaRG is a cell based, multiplexed-readout assay that uses HepaRG, a human liver cell line, with measurements taken at 48 hours after chemical dosing on a 96-well plate.LTEA_HepaRG_BAD is one of 102 assay component(s) measured in the LTEA HepaRG cell culture assay. It is a marker of Cell proliferation, survival, death.Data from the assay component LTEA_HepaRG_BAD was analyzed into 1 endpoint. This assay endpoint, LTEA_HepaRG_BAD, was analyzed with bidirectional fitting relative to DMSO as the negative control and baseline of activity. Using a type of inducible reporter, measures of mRNA induction for gain or loss-of-signal activity can be used to understand regulation of transcription factor activity. To generalize the intended target to other relatable targets, this assay endpoint is annotated to the cell cycle intended target family, where the subfamily is Cell proliferation, survival, death.
A total of 1060 chemcials from the ToxCast library were tested in eight-point concentration-response experiments. Cell culture and cytotoxicity assays were conducted at Thermo Fisher Scientific's Custom Services facility (Madison, WI). A single lot of human HepaRG cells (Thermo Fisher Scientific, Frederick, MD) was used for the cell culture experiments. 96-well format collagen type I coated plates of human HepaRG cells were prepared using established methods. Briefly, cryopreserved HepaRG cells were thawed, plated at a density of approximately 100,000 cells/well in HepaRG Thaw, Plate, and General Purpose media (HPRG770, Thermo Fisher Scientific), and incubated for 48 hours. 0.5% DMSO was selected as vehicle control to balance the requisite need of DMSO in HepaRG cultures to maintain differentiation (for example, baseline metabolism, proportions of hepatocytes vs. cholangiocytes), while enabling further hepatic receptor pathway activation (for example, PXR and CAR) in response to chemical exposure. 48 hours after plating, the culture medium was replaced with HepaRG Serum-Free Incudtion Media. Cells were exposed to each test chemical in duplicate and maintained in CO2 incubators for another 48 hours. Chemical plates were thawed to room temperature and 200x concentrations of treatment groups were prepared. 8-point conentration-reponse curves were made with the highest exposure at 100 uM, followed by half-log dilutions, all in 0.5% DMSO. Each test plate contained variouse controls, induction positive controls (1mM phenobarbital), cytotoxicity positive controls ([…] aflatoxin B1), vehicle controls (0.5% DMSO), and total lysis controls (0.5% DMSO). Cell morphology images were taken using an Essen IncuCyte FLR automated microscope, with six 96-well plates imaged in about 24 minutes. Images were captured and exported and JPEG files. Spent culture media was transfered to black-well plates for the LDH assay, and remaining media was sorted at -80 C for later use. Cells were treated with RLT buffer and frozen until shipped for gene expression analysis. Total RNA was isolated from the cell suspension in 75 uL of Buffer RLT (Qiagen, Germantown, MD 20874) by Quintiles/Expression Analysis (Durham, NC) using a custom isolation procedure. Total RNA from each plate well was transferred to a preamplification plate. Fluidigm's 96.96 Dynamic ArrayTM (Fluidigm, Amsterdam, the Netherlands) technology was used for gene expression analyses by quantitative reverse transcription polymerase chain reaction (qRT-PCR, performed by Quintiles/Expression Analysis, Durham, NC)89. Standard TaqManTM Assays (Applied Biosystems/ThermoFisher Scientific, Foster City, CA) were used to assess the expression of 93 genes selected based on their selectivity and sensitivity to important hepatic receptors known to be modulated by environmental chemicals; importance in human hepatocyte functionality; and hepatotoxicity. […]

outcome, inactive:
O=C1OC(=O)C2C3C=CC(C3)C12 (stereo not given)
CC(C)=CCC/C(C)=C\CO
Cc1[nH]cnc1C[C@H]1CCc2c(C)c3ccccc3n2C1=O
C[C@](N)(Cc1ccc(O)c(O)c1)C(=O)O
CC(C)CC(C)(O)C#CC(C)(O)CC(C)C (stereo not given)
O=C(CCCCCCCCc1cccnc1)N1CCC(C=C(c2ccccc2)c2ccccc2)CC1
CCCCCCCCCCCCc1ccccc1
C1N2CN3CN1CN(C2)C3
CC(C)CCCCCCCOC(=O)CCCCC(=O)OCCCCCCCC(C)C
CC(C)=CCCC(C)=CC=O
On1ccccc1=S
CC1=CC(=O)CC(C)(C)C1
CC[C@H]1CC[C@H](NCc2cc3c(cc2OC)[C@H]2C[C@H]2C(=O)N3C)[C@H](c2ccccc2)N1
O=C1CCCCCN1
O=C(NS(=O)(=O)/C=C/c1ccccc1)c1ccc(F)cc1Cl
Cn1c(=O)cc(Oc2ccc(F)cc2F)c2cnc(NCC(C)(C)O)nc21
COC(=O)c1c(Cl)c(Cl)c(C(=O)OC)c(Cl)c1Cl
CC(C)c1cccc(C(C)C)c1N1C(=O)c2ccc(O)cc2C1=O
O=c1[nH]c2ccc(S(=O)CCN3CCC(Cc4ccc(F)cc4)CC3)cc2o1 (stereo not given)
CCOC(=O)COc1ccc2c(c1)CC(NCC(O)c1cccc(Cl)c1)CC2 (stereo not given)
O=C(O)CCN(C1(C(=O)NO)CCCC1)S(=O)(=O)c1ccc(Oc2ccc(F)cc2)cc1
CC(=O)OCCC(C)C
O=C1CCC(N2C(=O)c3ccccc3C2=O)C(=O)N1 (stereo not given)
CC1(C)C(=O)N(Br)C(=O)N1Br
CC[C@H](C)C(=O)O[C@H]1C[C@@H](C)C=C2C=C[C@H](C)[C@H](CC[C@@H]3C[C@@H](O)CC(=O)O3)[C@H]21
CCCCC(CC)COC(=O)CCCCCCCCC(=O)OCC(CC)CCCC (stereo not given)
CCC(C)(C)C(=O)O[C@H]1C[C@@H](C)C=C2C=C[C@H](C)[C@H](CC[C@@H]3C[C@@H](O)CC(=O)O3)[C@H]21
Cn1c(=O)c2c(ncn2C)n(C)c1=O
COc1cccc(-c2ccc(/C=C\CN3CCCCCC3)cc2Cl)c1
CC(C)=CCCC(C)CCO (stereo not given)
CC[C@H]1OC(=O)[C@H](C)[C@@H](O[C@H]2C[C@@](C)(OC)[C@@H](O)[C@H](C)O2)[C@H](C)[C@@H](O[C@@H]2O[C@H](C)C[C@H](N(C)C)[C@H]2O)[C@](C)(O)C[C@@H](C)C(=O)[C@H](C)[C@@H](O)[C@]1(C)O
COCCOCCOCCOC
CCOCCOCCOCCO
CC(C)(O)c1coc(S(=O)(=O)NC(=O)Nc2c3c(cc4c2CCC4)CCC3)c1
CCN(C(=O)c1cc(C)cc(OC[C@H](C)Nc2ccncc2)c1)C(C)C
CCCCC(CC)COC(=O)c1ccc(C(=O)OCC(CC)CCCC)cc1 (stereo not given)
Clc1nc(Cl)c(Cl)c(Cl)c1Cl
CNCc1ccc(NC(=O)c2c[nH]c3c2C(=O)CCC3)cc1
O=C(O)CC(O)C(=O)O (stereo not given)

AC50, active:
CCc1cc(SCc2sc(-c3ccc(C(F)(F)F)cc3)nc2CN2CCN(c3ccc(OC)cc3)CC2)ccc1OCC(=O)O 87 µM
